Source: ChEMBL document CHEMBL4808148, “HDAC6 screening dataset using tau-based substrate in an enzymatic assay yields selective inhibitors and activators” (2021)
Out of some 5,600 compounds screened, about 390 (7%) showed an effect of 50% or more. The full list was thinned out, with strong results kept by preference. Residues, ends and D or L forms follow the SMILES beside them.

Columns and labels:
[1] = target: T1, Protein deacetylase HDAC6 (Homo sapiens) (UniProt Q9UBN7); settings: at 10 µM
T1 sequence (whole entry): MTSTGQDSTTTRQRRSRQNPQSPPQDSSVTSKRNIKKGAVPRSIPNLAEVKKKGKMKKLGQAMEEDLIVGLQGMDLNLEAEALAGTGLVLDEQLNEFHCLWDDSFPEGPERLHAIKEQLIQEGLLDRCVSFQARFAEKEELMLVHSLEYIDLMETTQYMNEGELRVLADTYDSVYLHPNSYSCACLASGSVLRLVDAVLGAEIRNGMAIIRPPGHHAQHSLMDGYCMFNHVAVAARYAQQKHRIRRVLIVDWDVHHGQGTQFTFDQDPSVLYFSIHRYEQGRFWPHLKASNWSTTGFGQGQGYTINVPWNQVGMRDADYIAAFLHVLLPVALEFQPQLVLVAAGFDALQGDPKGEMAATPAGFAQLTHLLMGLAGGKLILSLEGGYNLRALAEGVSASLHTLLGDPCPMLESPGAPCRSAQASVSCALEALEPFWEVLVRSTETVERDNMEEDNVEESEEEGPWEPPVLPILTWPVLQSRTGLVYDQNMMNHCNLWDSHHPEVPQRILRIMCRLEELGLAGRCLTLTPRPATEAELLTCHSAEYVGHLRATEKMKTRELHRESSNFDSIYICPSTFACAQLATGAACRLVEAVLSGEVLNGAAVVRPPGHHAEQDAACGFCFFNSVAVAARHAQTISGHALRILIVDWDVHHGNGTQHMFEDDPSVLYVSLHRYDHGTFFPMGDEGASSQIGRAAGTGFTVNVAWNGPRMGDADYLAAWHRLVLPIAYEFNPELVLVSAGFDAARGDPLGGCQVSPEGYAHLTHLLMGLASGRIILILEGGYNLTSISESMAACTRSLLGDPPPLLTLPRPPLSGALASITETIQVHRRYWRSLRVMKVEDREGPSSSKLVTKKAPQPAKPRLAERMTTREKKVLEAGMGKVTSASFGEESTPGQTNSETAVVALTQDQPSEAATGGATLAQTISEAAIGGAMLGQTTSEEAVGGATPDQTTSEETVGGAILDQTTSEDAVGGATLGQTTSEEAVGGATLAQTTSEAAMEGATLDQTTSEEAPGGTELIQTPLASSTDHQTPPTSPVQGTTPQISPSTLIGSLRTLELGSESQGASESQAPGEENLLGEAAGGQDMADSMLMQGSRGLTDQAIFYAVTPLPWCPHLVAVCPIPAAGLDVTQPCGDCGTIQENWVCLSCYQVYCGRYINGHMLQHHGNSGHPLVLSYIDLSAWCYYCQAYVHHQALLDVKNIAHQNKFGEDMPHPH

[2] = target: Protein deacetylase HDAC6 (Homo sapiens) (UniProt Q9UBN7); settings: at 10 µM; remark: listed apart in the source

Row | Compound | inhibition [1] | inhibition [2]
1 | CC(C1=C(CCN(C)C)Cc2ccccc21)c1ccccn1 (stereo not given) | -6.73% | –
2 | Cn1cc(-c2cc(Oc3cc(F)c(NC(=O)C4(C(=O)Nc5ccccc5)CC4)cc3F)ccn2)cn1 | 13.7% | –
3 | CCC[S+]([O-])c1ccc2[nH]c(NC(=O)OC)nc2c1 (stereo not given) | 18.6% | –
4 | CCOC(=O)[C@@H](C)Oc1ccc(Oc2nc3ccc(Cl)cc3o2)cc1 | 14.5% | –
5 | CCCC[C@H](NC(C)=O)C(=O)N[C@H]1CC(=O)NCCCC[C@@H](C(=O)O)NC(=O)[C@H](Cc2c[nH]c3ccccc23)NC(=O)[C@H](CCCNC(=N)N)NC(=O)[C@@H](Cc2ccccc2)NC(=O)[C@H](Cc2c[nH]cn2)NC1=O | 38.5% | –
6 | COc1nc(N)nc2c1ncn2[C@@H]1O[C@H](CO)[C@@H](O)[C@@H]1O | 35.9% | –
7 | CC[C@H](C)[C@H]1O[C@]2(C=C[C@@H]1C)C[C@@H]1C[C@@H](C/C=C(\C)[C@@H](O[C@H]3C[C@H](OC)[C@@H](O[C@H]4C[C@H](OC)[C@@H](O)[C@H](C)O4)[C@H](C)O3)[C@@H](C)/C=C/C=C3\CO[C@@H]4[C@H](O)C(C)=C[C@@H](C(=O)O1)[C@]34O)O2 | -4.72% | –
8 | O=C(OCCN1CCOCC1)c1cccnc1Nc1cccc(C(F)(F)F)c1 | 62% | –
9 | Cn1ncnc1COc1nn2c(-c3c(F)cccc3F)nnc2cc1C1CCC1 | 3.27% | –
10 | [O-][n+]1ccccc1S | 22.8% | –
11 | O=C1c2ccccc2C(=O)c2ccccc21 | 44.4% | –
12 | N=C(Nc1ccccc1)c1cccs1 | 37.1% | –
13 | CCC(=O)NO | 83.8% | –
14 | O=C(/C=C/c1ccc2ccccc2n1)c1ccncc1 | 91.9% | –
15 | CC(OC(=O)NCC1(CC(=O)O)CCCCC1)OC(=O)C(C)C (stereo not given) | 3.02% | –
16 | Cc1ccc(C(=O)Nc2ccc(CN3CCN(C)CC3)c(C(F)(F)F)c2)cc1C#Cc1cnc2[nH]ncc2c1 | 69% | –
17 | O/N=C/c1cc[n+](COC[n+]2ccc(/C=N/O)cc2)cc1 | -4.53% | –
18 | CCn1c(=O)n(C2=C(CO)CN(CC3CCCCCCC3)CC2)c2ccccc21 | -8.59% | –
19 | CC(C)(C)C(=O)NCCCC(=O)O | 0.18% | –
20 | O=C(O)CCCCCCNC1c2ccccc2CCc2ccccc21 | 0.36% | –
21 | COC1(C[S+]([O-])c2ccccc2)CCN(CCc2c[nH]c3ccc(F)cc23)CC1 (stereo not given) | 4.5% | –
22 | Cc1ccnc2c1CCCC2C(N)=S (stereo not given) | -0.81% | –
23 | O=C(NC1(c2ccccc2)CC1)c1c(CN2CCC(N3CCCCC3)CC2)c(-c2cccc(C(F)(F)F)c2)nc2cc(Br)ccc12 | 35.2% | –
24 | CCN1C[C@H](C)n2c(c(O)c3c(=O)n(Cc4ccc(F)c(Cl)c4)nc(C(=O)NC)c32)C1=O | 19.2% | –
25 | Cc1cccc(C(=O)O)c1O | 35.8% | –
26 | N#Cc1ccc2[nH]c(O)c(-c3ccc(CN4CCOCC4)cn3)c2c1 | 11.3% | –
27 | CC(C)CC(NC(=O)C1CCCN1)C(=O)NCC(N)=O (stereo not drawn) (H-Pro-Leu-Gly-NH2; configuration not given here) | 40.6% | –
28 | CCOc1cc2ncc(C#N)c(Nc3ccc(F)c(Cl)c3)c2cc1NC(=O)/C=C/CN(C)C | 36.7% | –

Row | Compound | inhibition [1] | inhibition [2]
29 | CC(C)(C)C#Cc1cc(N(C(=O)[C@H]2CC[C@H](C)CC2)[C@H]2CC[C@@H](O)CC2)c(C(=O)O)s1 | 26.8% | –
30 | CC(=O)O[C@H]1C[C@@H]2CC[C@@H]3[C@H](CC[C@@]4(C)[C@H]3C[C@H](N3CC[N+](C)(C)CC3)[C@@H]4OC(C)=O)[C@@]2(C)C[C@@H]1N1CC[N+](C)(C)CC1 | -3.02% | –
31 | CC(C)(CO)CCCCCCC(C)(C)CO | 17.3% | –
32 | O=C(Nc1cc(C(F)(F)F)cc(C(F)(F)F)c1)Nc1c(Br)cc(Br)cc1-c1nnn[nH]1 | 0.45% | –
33 | COc1cccc2c1C(=O)c1c(O)c3c(c(O)c1C2=O)C[C@@](O)(C(=O)CO)C[C@@H]3O[C@H]1C[C@H](N)[C@H](O[C@@H]2CCCCO2)[C@H](C)O1 | 92.2% | –
34 | CC1(C)S[C@@H]2[C@H](NC(=O)[C@H](NC(=O)N3CCNC3=O)c3ccccc3)C(=O)N2[C@H]1C(=O)O | 13.9% | –
35 | TOCOFERSOLAN, CHEMBL2108106 | – | 6.6%
36 | C=C1/C(=C\C=C2/CCC[C@]3(C)[C@@H]([C@H](C)/C=C/[C@H](C)C(C)(C)O)CC[C@@H]23)C[C@@H](O)C[C@@H]1O | -3.96% | –
37 | O=C(OCCO)c1ccccc1O | 5.24% | –
38 | COc1ccc(C2CNC(=O)NC2)cc1O[C@H]1C[C@@H]2CC[C@H]1C2 | 6.99% | –
39 | CCOc1ccc(S(=O)(=O)O)c2cccnc12 | 102% | –
40 | NC(=O)Cc1cccc(C(=O)c2ccccc2)c1N | 48.4% | –
41 | Nc1ncnc2c1ncn2[C@@H]1O[C@H](COP(=O)(O)OP(=O)(O)OP(=O)(O)O)[C@@H](O)[C@H]1O | -7.9% | –
42 | Cc1cccc(Oc2cnc(=O)[nH]c2)c1 | 16.9% | –
43 | O=C1NC(=O)/C(=C\c2ccc(-c3ccc(F)cc3)o2)S1 | 60.3% | –
44 | N[C@@H](CC(=O)N1CCn2c(nnc2C(F)(F)F)C1)Cc1n[nH]c2c(F)c(F)ccc12 | 18.7% | –
45 | N[C@H](C(=O)O)[C@@H]1CC(Cl)=NO1 | 2.38% | –
46 | C=CC(=O)N1CCC[C@@H](n2c(=O)n(-c3ccc(Oc4ccccc4)cc3)c3c(N)ncnc32)C1 | 9.93% | –
47 | COc1cc2c(cc1OC(C)C)[C@H](c1ccc(Cl)cc1)N(c1ccc(N(C)C[C@H]3CC[C@H](N4CCN(C)C(=O)C4)CC3)cc1)C(=O)C2 | 17.5% | –
48 | O=c1c(O)c(-c2ccc(O)c(O)c2)oc2cc(O)cc(O)c12 | 98.5% | –
49 | CCCN(CCC)C(=O)C(CCC(=O)OCCCN1CCN(CCOC(=O)Cc2c(C)n(C(=O)c3ccc(Cl)cc3)c3ccc(OC)cc23)CC1)NC(=O)c1ccccc1 (stereo not given) | -4.35% | –
50 | CO/N=C(\C(=O)N[C@@H]1C(=O)N2C(C(=O)O)=C(CSC(=O)c3ccco3)CS[C@H]12)c1csc(N)n1 | 22.4% | –
51 | O=C(c1ccc(OCCCc2c[nH]cn2)cc1)C1CC1 | 70.7% | –
52 | CC(C)(C)NCC(O)COc1cc(Cl)ccc1Cl (stereo not given) | 2.55% | –
53 | CC(CN(C)C)CN1c2ccccc2Sc2ccc(C#N)cc21 (stereo not given) | 7.25% | –
54 | Cc1ccc(C23CNCC2C3)cc1 (stereo not given) | -3.02% | –
55 | C[C@H](CCC(=O)O)[C@H]1CC[C@H]2[C@@H]3CC[C@@H]4C[C@H](O)CC[C@]4(C)[C@H]3CC[C@]12C | -5.26% | –
